# In PubChem BioAssay AID651812 (National Center for Advancing Translational Sciences (NCATS), 2012):
# Out of some 2,100 compounds screened, about 650 (31%) were called active. Another 16% or so got no clear call; they are omitted. Calls come from the whole dose curve; as a rule, active = well fitted inhibition curve with a large enough effect; inconclusive = small, poorly fitted or top-dose-only effect; inactive = flat fitted curve, though single readings scatter. Some of the results follow.
# Assay: qHTS for inhibitors of Vif-A3G interactions: Cherry picks; note: nearly all actives have a fitted effect of over 80% in size; for activity, negative = fluorescence increase: % of control where 0% means no effect
# Settings: HeLa A3G-eYFP + Vif (tagged APOBEC3G with the HIV-1 protein that degrades it), 24 h; Potency: eYFP fluorescence increase; series mostly up to 36.9 µM; activity, negative = fluorescence increase: at the top concentration
# Summary of the method: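 Cherry-picked compounds tested at several concentrations on A3G-eYFP/Vif HeLa cells for 24 hours; loss of Vif-driven degradation read as eYFP fluorescence by cytometric plate imaging, 488 nm excitation, 500-530 nm emission.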
# Potency is the fitted concentration of half-maximal effect.
SMILES,"activity, negative = fluorescence increase",Potency
Cc1ccc(C2NC(=O)c3ccccc3N2)s1 (stereo not given),-2.05% (inactive),
CN1/C(=C/C=C(C#N)C#N)C(C)(C)c2ccccc21,,18.4 µM (active)
O=C1/C(=C/c2c[nH]c3ccccc23)CCC/C1=C\c1c[nH]c2ccccc12,,18.4 µM (active)
COc1ccc(-c2[nH]ncc2N=Nc2ccccc2)cc1,-0.14% (inactive),
COc1ccc(C2C(C#N)=C(N)Oc3c2ccc2cccnc32)cc1OC (stereo not given),-2.64% (inactive),
O=[N+]([O-])c1ccc(N/N=C/C=C/c2ccco2)cc1,,16.4 µM (active)
CC(NC(=O)/C(C#N)=C/c1ccc([N+](=O)[O-])o1)c1ccccc1 (stereo not given),,16.4 µM (active)
CCc1ccc2c(c1)NC(=O)C2(C)Cc1ccccc1Cl (stereo not given),-1.62% (inactive),
Fc1ccc(COc2ccc3ccccc3c2CNc2nn[nH]n2)cc1,-6.32% (inactive),
Cc1ccc2nsnc2c1NC(=O)c1ccc(-c2cc(Cl)ccc2Cl)o1,,15.8 µM (active)
COC(=O)c1nnn(-c2nonc2N)c1CN1CCc2ccccc21,0.0341% (inactive),
COc1ccccc1-c1nnc2sc(-c3cc4ccccc4o3)nn12,-6.49% (inactive),
CN(C)c1ccc(Nc2nc3ccccc3n3nnnc23)cc1,-25.5% [at 46.1 µM] (inactive),
Cc1ccc(C)c(Cn2c(=O)n(CCCC(=O)NCc3ccco3)c(=O)c3sccc32)c1,-1.81% (inactive),
CCc1ccc(NC(=O)/C(C#N)=C/c2cc3ccc(C)cc3nc2N2CCOCC2)cc1,,14.6 µM (active)
Oc1ccc(-c2nc(-c3ccc(O)c(O)c3)cs2)cc1,-6.38% (inactive),
CCOC(=O)c1cccc(NC(=O)N2CC=C(c3c[nH]c4ccccc34)CC2)c1,3.24% [at 46.1 µM] (inactive),
CCOC(=O)Cn1c(=O)c(-c2cc(Br)ccc2N)nc2ccccc21,,11.6 µM (active)
CS(=O)(=O)Nc1cccc(C2=NN(S(C)(=O)=O)C(c3ccc4c(c3)OCO4)C2)c1 (stereo not given),-7.77% (inactive),
COc1ccc(S(=O)(=O)N2CCN(C(=O)c3ccc([N+](=O)[O-])o3)CC2)cc1,1.28% (inactive),
COc1ccc(N2CC(C(=O)N/N=C/c3ccc(C)cc3)CC2=O)cc1 (stereo not given),-12.6% (inactive),
Cc1cc(C)cc(NC2=NC3(CCCCC3)N=C(N)N2)c1,-11.4% (inactive),
COc1cccc(NC(=O)c2oc3ccc(S(=O)(=O)N4CCC5(CC4)OCCO5)cc3c2C)c1,-5.82% [at 46.1 µM] (inactive),
CC(=O)c1cccc(-c2ccnc3c2CC(C(=O)Nc2ccc(Cl)cc2)O3)c1 (stereo not given),1.72% (inactive),
N#Cc1c(C(F)(F)F)cc(-c2cccs2)nc1SCC(=O)Nc1cccc(C(F)(F)F)c1,,18.4 µM (active)

SMILES,"activity, negative = fluorescence increase",Potency
CN(C)C(=O)c1cccc(-c2cnc3c(NC=O)cc(-c4ccccc4F)cn23)c1,-11.7% (inactive),
COc1cc(C(=O)N/N=C/C2CC=CCC2)cc(OC)c1OC (stereo not given),-2.79% (inactive),
O=c1[nH]cnc2n[nH]nc12,-24.1% [at 46.1 µM] (inactive),
C=CCSc1nnc(C)c(/C=C/Nc2ccc(Cl)cc2)n1,,20.6 µM (active)
CC(/C=N/NC(=O)c1cc(-c2ccc(C)s2)[nH]n1)=C\c1ccccc1,-1.03% (inactive),
COc1ccccc1C(=O)Nc1ccc2c(c1)CN(C(=O)CSC)CC2,-0.589% (inactive),
CC1C/C(=C/c2cccs2)C(=O)/C(=C/c2cccs2)C1 (stereo not given),2.31% (inactive),
COC(=O)c1cc(C(=O)N2CCN(c3ccccc3OC)CC2)cc([N+](=O)[O-])c1,-5.78% (inactive),
CCc1ccc2nc(N(CCCN(C)C)C(=O)c3ccc(S(=O)(=O)N(C)C4CCCCC4)cc3)sc2c1,0.585% (inactive),
CC(=O)Nc1cc(-c2ccccc2CN(C)C)cn2c(-c3ccc(C(C)=O)cc3)cnc12,-11.7% (inactive),
CN(C)c1ccc(/C=C2\SC(=S)N(Nc3ncc(C(F)(F)F)cc3Cl)C2=O)cc1,,3.66 µM (active)
Cc1ccc(NC(=O)/C=C/c2ccc([N+](=O)[O-])s2)c(C)c1,,5.8 µM (active)
Cc1ccc(NC(=O)c2ccc(NCC3CCCO3)c([N+](=O)[O-])c2)cc1Cl (stereo not given),,16.4 µM (active)
CCOC(=O)c1c(-c2ccc(OC)cc2)csc1/N=C/C1C(=O)CCCC1=O,3.35% [at 46.1 µM] (inactive),
O=C(NCc1ccco1)C1Cc2c(-c3cccc(F)c3)ccnc2O1 (stereo not given),-4.44% (inactive),
CN(C)CCN(C(=O)/C=C/c1cccs1)c1nc2c(F)cc(F)cc2s1,-2.76% [at 46.1 µM] (inactive),
COc1cc(/C=C2/SC(=S)N(CCC(=O)Nc3ccccc3)C2=O)cc(OC)c1OC,,18.4 µM (active)
CCC[N+](C)(C)c1ccc(/C=C/c2ccncc2)cc1,,18.4 µM (active)
Cc1ccc(S(=O)(=O)Nc2cc(Cl)c(O)c3ncccc23)cc1,-0.848% (inactive),
CCc1ccc(CNC(=O)Cc2ccc(NC(=O)C3=C(C)OCCS3)cc2)cc1,-1.61% (inactive),
CCN(CC)c1ccc2cc(-c3nc(-c4ccccc4)no3)c(=O)oc2c1,,4.61 µM (active)
CCN(CC)c1ccc2c(c1)OC(N)=C(C#N)C2c1cccnc1 (stereo not given),,17.7 µM (active)
COC(=O)c1sc(N)c(C(=O)OC)c1COC(=O)c1c(C)noc1C,-2.04% (inactive),
COc1cc(/C=C2/CCC/C(=C\c3cc(O)c(OC)c(Cl)c3)C2=O)cc(Cl)c1O,,18.4 µM (active)
CCN(CC)c1ccc(/C=N/NC(=O)c2ccco2)c(O)c1,-14.9% (inactive),

SMILES,"activity, negative = fluorescence increase",Potency
CN1/C(=C\C=C(C#N)C#N)C(C)(C)c2ccccc21,,20.6 µM (active)
O=C(N/N=C/c1cccc(F)c1)c1cc(-c2ccco2)nc2ccccc12,-0.017% (inactive),
CCOC(=O)c1[nH]c(C)c(C(=O)Nc2ccccc2F)c1C,-1.04% (inactive),
CCC/C=N/NC(=O)c1[nH]c2c([N+](=O)[O-])cccc2c1C,-10.4% (inactive),
CC1=CN2C(=N)/C(=C/c3ccc([N+](=O)[O-])o3)C(=O)N=C2S1,,9.94 µM (active)
Cc1ccccc1-n1c(/C=C/c2c(C)n(C)c3ccccc23)nc2ccccc2c1=O,,8.2 µM (active)
COc1ccc(-n2c(O)c(/C=N/NS(=O)(=O)c3cc(C)ccc3C)c3ccccc3c2=O)cc1OC,,16.4 µM (active)
Cc1cc(C)c(S(=O)(=O)Oc2ccccc2[N+](=O)[O-])c(C)c1,-2.52% (inactive),
Cc1cccc(C)c1OCC(=O)N/N=C/c1ccc2c(c1)OCO2,-7.24% (inactive),
CC1CCN(C(=O)C(C)Sc2nc(-c3ccccc3)cc(C(F)(F)F)n2)CC1 (stereo not given),-0.49% [at 46.1 µM] (inactive),
COc1cnc(-c2ccccn2)nc1Oc1ccc(F)cc1F,3.98% [at 46.1 µM] (inactive),
CN(C)c1ccc(/C=C/c2ccnc3ccc(I)cc23)cc1,,5.17 µM (active)
COC(=O)C1CCC(=O)N1C(c1ccc(OC)cc1)c1cc(OC)c(OC)c(OC)c1 (stereo not given),-7.8% (inactive),
Cc1nc2c3ccccc3n(Cc3ccccc3F)c2s1,5.45% (inactive),
O=C(O)CSc1cc(NS(=O)(=O)c2cccc([N+](=O)[O-])c2)c2ccccc2c1O,1.69% (inactive),
C=C(C(=O)c1ccccc1)C(NC(C)(C)C)c1ccccc1 (stereo not given),4.2% (inactive),
CCOc1ccc(Cn2c3ccc(OC)cc3c3nc4ccccc4nc32)cc1,,16.4 µM (active)
COc1ccc(C(=O)N2CCN(c3cccc(Cl)c3)CC2)cc1S(=O)(=O)NC1CC1,-4.75% (inactive),
Cc1ccc(S(=O)(=O)N2CCCCC2CCNC(=O)C(=O)NCc2ccco2)cc1 (stereo not given),1.61% (inactive),
Cc1ccc(C)c(C2NC(=O)c3ccccc3N2)c1 (stereo not given),-8.21% (inactive),
CC1=C(C(=O)Nc2cccc(F)c2)C(c2ccsc2)C2=C(CC(C)(C)CC2=O)N1 (stereo not given),-10.6% (inactive),
Cc1ccc(S(=O)(=O)N2CCCCC2)cc1NC(=O)Cn1ncc(Cl)c(Cl)c1=O,1.51% (inactive),
S=c1[nH]nc(-c2cccnc2)n1/N=C/C(Cl)=C\c1ccccc1,-14.4% (inactive),
O=C(NCc1ccccc1C(F)(F)F)c1cccc2c1C(=O)c1ccc(N3CCC(N4CCCCC4)CC3)cc1S2(=O)=O,,20.6 µM (active)
COc1cc(Br)c(/C=C(\C#N)c2nc3ccccc3[nH]2)cc1OC,,18.4 µM (active)

SMILES,"activity, negative = fluorescence increase",Potency
Cc1ccc(C)c(N2CCN(C(=O)c3cccn4c(=O)c5sccc5nc34)CC2)c1,-13.2% (inactive),
COC(=O)[C@@H]1Cc2c([nH]c3ccccc23)C(C)(C)N1C(=O)CCl,-4.24% (inactive),
Cc1ccc(N/C(N)=N/c2nc(CSc3nnc(C)s3)cc(=O)[nH]2)c(C)c1,-3.92% (inactive),
CC(=O)Nc1ccc2c(c1)Cc1ccc(Cl)cc1-2,-2.7% [at 46.1 µM] (inactive),
CCCC(=O)Nc1nc2ccc(NC(=O)c3ccccc3F)cc2s1,-0.963% (inactive),
COc1ccc(/C=C/C=C2\NC(=S)NC2=O)cc1,,6.51 µM (active)
Cc1cc2c(cc(C(=O)OCC(=O)NCc3cccs3)n2C(C)C)o1,-9.64% (inactive),
COCCNC(=S)NN=C1CCCCCC1,13.5% [at 46.1 µM] (inactive),
CC(=O)Nc1ccc(-c2ccnc3c2CC(C(=O)NCc2ccccc2)O3)cc1 (stereo not given),-8.78% (inactive),
C=CCn1c(SCc2c(C)noc2C)nc2cc(C(=O)O)ccc2c1=O,-21.4% (inactive),
N#Cc1sc2nc(-c3cccs3)cc(-c3ccc(Cl)cc3)c2c1N,,15.8 µM (active)
CCC(=O)NC(c1ccc(OC)cc1)c1c(O)ccc2ccccc12 (stereo not given),-5.23% (inactive),
COc1ccc(NC(=O)c2c(C)noc2-c2snnc2C)cc1,-5.1% (inactive),
Cc1cc(C)c(N2C(=O)CC(Sc3ccccc3N)C2=O)c(C)c1 (stereo not given),2.27% (inactive),
N#CC1=C2SCC(O)(c3ccccc3)N2C(=O)CC1c1ccccc1 (stereo not given),-17.3% (inactive),
CCOC(=O)c1cc2n(c1/N=C/N(C)C)-c1ccccc1C2=O,,20.6 µM (active)
CN(C)CCNc1ccc2ncn3c4ccc(O)cc4c(=O)c1c23,,20.6 µM (active)
COc1ccccc1N1CCN(C(=O)c2cc(=O)c3cc(C)cc(C)c3o2)CC1,-4.1% (inactive),
Cc1ccc2c(c1)sc(-c1ccc(N(C)C)cc1)[n+]2C,,20.6 µM (active)
CCn1c(/C=C/c2ccc([N+](=O)[O-])o2)nc2ccccc2c1=O,,11.6 µM (active)
O=C(C(=Cc1ccccc1)CN1CCCCC1)c1ccccc1,-0.537% (inactive),
CN(C)c1ccc(/C=C(/C#N)C(=O)NCc2ccccc2)o1,,14.6 µM (active)
N#Cc1c(C(F)(F)F)cc(-c2ccco2)nc1SCc1ccccn1,,16.4 µM (active)
O=c1[nH]c2ccccc2nc1/C=C(\O)c1cccs1,,18.4 µM (active)
CCOc1ccccc1Nc1nnc(-c2cc3cc(OC)ccc3oc2=O)s1,,7.31 µM (active)
